# GPR151 activ – human GPR151 activation; Q8TDV0; PathHunter beta-arrestin GPR151 cells, luminescence; activation, % at 11.2 µM; actives 1% (n = 650,000); AID 1508602; in the data active means activation above about 4.9%;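 further: 0% = median of compound wells and 100% = cells with positive control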
# MITF inh – human MITF inhibition, primary screen; O75030; AlphaScreen MITF homodimerization, bead proximity signal; inhibition, % at 2.6 µM; actives 0.91% (n = 650,000); AID 1259374; in the data active means inhibition above about 50%;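 further: 0% = vehicle wells with protein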
# FBW7 activator – human FBW7 E3 ligase activation, primary screen; Q969H0; AlphaScreen FBW7–phospho-cyclin E peptide binding, activator screen; normalized activity (activation), % at 26.1 µM; actives 0.13% (n = 650,000); in the data active means normalized activity above about 1.9%;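 further: purified mutant Fbw7 with reduced substrate affinity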
# Target sequence (Q969H0 whole entry, looked up): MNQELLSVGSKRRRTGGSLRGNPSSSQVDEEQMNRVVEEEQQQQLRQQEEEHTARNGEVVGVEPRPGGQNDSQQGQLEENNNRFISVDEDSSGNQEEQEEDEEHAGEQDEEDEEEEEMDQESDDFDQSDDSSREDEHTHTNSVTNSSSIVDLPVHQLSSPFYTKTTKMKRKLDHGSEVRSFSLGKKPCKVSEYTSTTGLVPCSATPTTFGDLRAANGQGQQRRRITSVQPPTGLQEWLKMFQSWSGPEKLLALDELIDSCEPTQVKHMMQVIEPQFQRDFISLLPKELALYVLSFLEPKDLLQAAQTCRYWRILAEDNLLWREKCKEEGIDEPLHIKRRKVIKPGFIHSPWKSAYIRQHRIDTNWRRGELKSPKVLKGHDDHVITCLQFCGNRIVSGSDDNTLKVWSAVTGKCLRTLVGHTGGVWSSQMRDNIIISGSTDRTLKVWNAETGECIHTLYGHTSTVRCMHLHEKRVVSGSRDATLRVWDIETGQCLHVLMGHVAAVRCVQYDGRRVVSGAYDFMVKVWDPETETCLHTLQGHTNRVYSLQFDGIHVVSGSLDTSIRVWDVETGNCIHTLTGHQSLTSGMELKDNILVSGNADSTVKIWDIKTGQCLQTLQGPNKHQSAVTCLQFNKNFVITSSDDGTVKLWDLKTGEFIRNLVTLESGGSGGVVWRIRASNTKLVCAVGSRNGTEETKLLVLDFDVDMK
# TEAD-YAP inh – TEAD-YAP interaction inhibition | actives 1.4% (n = 640,000) | inhibition, % at 9.12 µM | HEK-TIYL cells, TEAD-Gal4/YAP UAS-luciferase luminescence | AID 1259422; in the data active means inhibition above about 32%;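 further: 0% = median of test compound wells and 100% = reference inhibitor wells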
# Numbers without * were called inactive. An excerpt weighted towards active compounds, which were near 3.5% of everything screened.
SMILES,GPR151 activ,MITF inh,FBW7 activator,TEAD-YAP inh
COc1ccc2c(Cl)c(C(=O)Nc3ccc(S(N)(=O)=O)cc3)sc2c1Cl,2.1,-1.5,0.1,6.8
Cn1ncc(-c2ccnc(Nc3ccc(N4CCOCC4)cc3)c2)c1N,0.3,-0.3,-0.5,34.9*
O=C(CSc1nnc2sc3ccccc3n12)NCc1ccccc1,0.5,7.8,0.0,46.5*
COc1nccnc1NS(=O)(=O)c1ccc(NC(=O)c2ccc([N+](=O)[O-])cc2)cc1,-0.8,-3.7,-0.1,-1.6
CCN1CCN(C(c2ccccc2)c2nnnn2C2CCCCC2)CC1 (stereo unspecified),1.3,-5.4,-0.3,39.2*
Cc1sc2nc(SCC(=O)NC3CCCC3)nc(N)c2c1C,0.2,-0.5,-0.2,-5.2
CCOC(=O)C1=C(C)NC(=S)NC1c1ccccc1OCC(=O)Nc1ccc(C)cc1 (stereo unspecified),1.0,2.1,0.0,36.2*
CC(=O)NC(=S)Nc1ccc(S(=O)(=O)N(C)Cc2ccccc2)cc1,-0.8,11.3,-0.2,12.2
CC(Cl)c1nc2ccccc2c(=O)[nH]1 (stereo unspecified),1.2,-7.9,0.0,-9.0
O=C(Nc1nc2ccccc2s1)c1ccccc1,-8.1,0.3,0.0,32.4*
O=C(Nc1ccc(CN2CCOCC2)cc1)c1cnn2ccccc12,-4.2,7.0,-0.2,91.3*
Cc1csc2nc(-c3ccc(NS(=O)(=O)c4cccnc4)cc3)cn12,-0.6,-6.4,-0.4,35.7*
CCCSc1nc2sc3c(c2c(=O)n1CC1CCCCC1)CCc1ccccc1-3,1.3,-2.3,-0.1,1.4
CNC(=O)c1ccccc1Nc1nc(Nc2ccc(N3CCOCC3)c(F)c2)ncc1Cl,1.8,-3.0,0.0,63.0*
Cc1ccc2c(c1)sc1nc(-c3cc4ccccc4oc3=O)cn12,-0.1,-2.6,0.0,65.6*
O=C(NC1CCCCCC1)c1cccc(I)c1,0.4,2.8,0.2,-46.3
COc1ccc(-c2cn3c(n2)sc2cc(C)ccc23)cc1,-1.8,-5.1,0.3,24.2
COc1cccc2sc(Nc3nc(-c4cccnc4)cs3)nc12,0.2,6.4,0.0,39.4*
COc1ccc(/C=C2/SC(=S)N(N)C2=O)cc1OC,1.8,7.7,-0.3,-10.7
COc1ccc(C2/C(=C(\O)c3ccc(C)cc3)C(=O)C(=O)N2c2nc3ccccc3s2)c(OC)c1 (stereo unspecified),-1.4,-10.3,-0.2,40.9*
O=[N+]([O-])c1ccc(CNC2CCCC2)cc1,0.0,12.2,-0.2,-10.8
C=CCNS(=O)(=O)c1cc(C(=O)Nc2cc(Cl)cc(Cl)c2)ccc1F,-1.6,-9.2,-0.1,-16.2
O=C(N/N=C/c1cc(Br)ccc1O)c1ccc(O)cc1O,0.1,22.4,-0.8,72.0*
CC(C)NCCOCCOc1ccccc1C(C)(C)C,-0.5,49.3,0.1,5.1
CCCc1ccc(-c2ccc(F)c(N3C(=O)c4cccc(F)c4C3=O)c2)nc1,-7.6,0.2,-0.1,61.9*
SMILES,GPR151 activ,MITF inh,FBW7 activator,TEAD-YAP inh
O=C(Nc1ccccc1)c1ccc(F)c(S(=O)(=O)N2CCOCC2)c1,-1.5,-179.1,0.2,-8.6
c1csc(-c2cn3ccc4ccccc4c3n2)c1,-6.1,4.0,2.5*,-30.5
Cc1ccc(NC(=O)c2cnn3ccccc23)cc1C,-3.3,-5.3,-0.1,65.5*
O=C(c1cccc(Cl)c1)N1CCN(C2CCN(Cc3ccccc3)CC2)CC1,0.0,32.5,0.9,1.2
CCCCCC(=O)N/N=C/c1ccc2cc(OC)ccc2c1,-0.8,-2.4,-0.2,4.3
COc1ccccc1-c1cnc2ccc(NCc3cccs3)nn12,-0.4,-5.8,1.9*,-10.6
Cc1nccc2[nH]c(=O)c(C(=O)NCc3ccccc3Cl)cc12,-0.5,2.3,0.1,-7.9
Oc1ccc(-c2cnc(-c3ccc(O)cc3)nc2)cc1,-1.6,3.8,0.0,95.1*
Cc1ccc(-c2cn3nc(C)c(C)nc3n2)cc1,-5.1,-3.2,0.0,46.1*
COc1ccc(C2CC(=O)C3=C(C2)NC(C)=C(C(=O)OC(C)C)C3c2ccccc2OC(C)C)cc1 (stereo unspecified),0.1,8.1,2.4*,-7.0
Cc1cc(NCc2cccc(C(F)(F)F)c2)nc(Nc2ccc(N3CCOCC3)cc2)n1,-0.3,8.9,-0.4,47.5*
Brc1ccc(-c2nnc3sc(CN4CCCCCC4)cn23)cc1,0.7,-7.7,-0.2,-0.7
COc1ccc2oc(=O)c(C(=O)Nc3ccc(C)cc3Br)cc2c1,0.8,-0.8,-0.1,1.2
O=C(Nc1ccc(-c2nc3cccnc3s2)cc1)c1c(F)cccc1F,0.6,-10.7,0.1,4.9
Cc1nc2ccccn2c1C(=O)NC1CCCc2ccccc21 (stereo unspecified),1.9,0.9,-0.1,39.6*
Cc1cc(OCC(=O)Nc2c(C)nn(Cc3ccc(F)cc3)c2C)ccc1[N+](=O)[O-],0.3,10.0,-0.3,54.5*
COc1ccc(-c2c[n+](CC(=O)c3ccc(Cl)cc3)c3n2CCCCC3)cc1,1.5,11.5,0.0,14.2
COC(=O)C1=C(C)Nc2ncnn2C1c1cc(Br)c(O)c(OC)c1 (stereo unspecified),-0.8,-8.4,-0.1,-20.4
O=C(O)c1ccccc1,-0.2,-4.3,0.0,-1.1
CCOc1ccc(/C=C2/NC(=O)N(CC(=O)Nc3cccc(C)c3)C2=O)c(OCC)c1,-0.4,0.8,2.8*,5.0
CCN1/C(=C/c2ccc3cc(C)ccc3[n+]2CC)C=Cc2ccccc21,-1.2,8.2,-1.1,92.2*
O=C(c1ccccc1)N1N=C(c2ccccc2)OC1c1ccccc1 (stereo unspecified),1.0,10.5,0.2,-57.2
Oc1ccc(Nc2nccn3c(-c4ccsc4)cnc23)cc1,-0.7,-5.6,0.0,37.0*
COc1ccc2c(c1)sc1nc(-c3cc4ccccc4oc3=O)cn12,0.3,-2.8,-0.2,83.8*
Cc1ccc(NC2=NCC(=O)N2C2CCCC2)cc1,-5.6,0.3,-0.1,56.3*
CN1CCC(=C2c3ccccc3Sc3ccccc32)CC1,2.0,-3.5,0.0,6.3
CN1/C(=C/C(=C/c2sc3ccccc3[n+]2C)C2CCC2)Sc2ccccc21,-0.2,26.7,0.0,71.7*
Cc1ccc(N2CC(=O)Nc3ccccc3S2(=O)=O)cc1,0.6,13.8,-0.1,-6.8
O=C(Nc1ccc(N2CCOCC2)cc1)C1CCN(c2ccc(Nc3ccc4ncccc4c3)nn2)CC1,2.9,36.9,-0.4,39.6*

# Source: PubChem BioAssay (The Scripps Research Institute Molecular Screening Center)
